Measured values: PubChem BioAssay AID434947 (Broad Institute, 2010)
The campaign covered roughly 2,200 compounds. About 15 (0.7%) were called active.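 How the source made its calls: active means fitted half-maximal concentration for loss of luminescence signal no more than a set limit of log units above the top tested concentration; inconclusive means flat fit with 30 to 70% signal loss, or invalid fit; inactive means half-maximal concentration above that set limit.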 Only a selection was taken, and actives are over-represented in it overall.

test: ADP-Glo luciferase signal interference – biochemical, luminescence, cell-free, homogeneous, artefact control for GSK3beta inhibitor project, dose response (AID 434947); conditions: Cell-free ADP-Glo reagents, 5 uM ADP;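 further: kinase-free counter screen of ADP-Glo detection reagents for GSK3beta hits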

EC50, active:
COc1ccc(C(=O)O/N=C(\N)c2ccccn2)cc1 15.5 µM, Cc1ccc(C(=O)O/N=C(\N)c2ccccn2)c(Cl)c1 26.6 µM, O=c1c2ccccc2cnn1-c1nc2ccccc2[nH]1 25.9 µM, COc1ccc(C(=O)O/N=C(/C)c2cccs2)cc1 16.2 µM

EC50, inactive:
Cc1cccc(OCc2nnc(SCC(=O)Nc3sc(C)c(C)c3C#N)n2C)c1 > 30 µM, Cc1cc(C(=O)c2ccccc2)c(NC(=O)CN2CCOCC2)s1 > 30 µM, Cc1ccnc(NC(=O)c2ccc([N+](=O)[O-])o2)c1 > 30 µM, Cc1ccc(-c2nc(Nc3cccc(O)c3)c3ccccc3n2)cc1 > 30 µM, COc1ccc(OC)c(C(O)c2coc3ccc(O)c(CN(C)C)c23)c1 (stereo unspecified) > 30 µM, N/C(Cc1nc2ccccc2s1)=N\O > 30 µM, CN(Cc1c(C(=O)N/N=C/c2ccccc2F)nnn1-c1nonc1N)c1ccccc1 > 30 µM, NC(=O)c1ccc(Oc2ccc(Cl)c3ccccc23)c([N+](=O)[O-])c1 > 30 µM, CS(=O)(=O)N(CCc1ccccc1)CC(=O)N1CCN(c2ccccc2F)CC1 > 30 µM, CCCNC(=O)c1ccc(Cl)cc1Cl > 30 µM, COc1cccc(C2C3=C(CCCC3=O)Nc3[nH]n(-c4ccccc4)c(=O)c32)c1 (stereo unspecified) > 30 µM, COCCN(CC(=O)NCc1ccc(F)cc1)C(=O)CCC(=O)Nc1ccccn1 > 30 µM, COc1ccccc1/C=C1\C(=O)Nc2ccccc21 > 30 µM, NC(=O)C1CCN(c2nc3c(S(=O)(=O)c4ccccc4)nnn3c3ccccc23)CC1 > 30 µM, CSc1nc2c(c(=O)[nH]1)C(c1ccccc1)C1=C(CC(C)(C)CC1=O)N2 (stereo unspecified) > 30 µM, COc1ccc(C(=O)c2ccsc2N)cc1 > 30 µM, COc1ccc(-c2nn(-c3ccccc3)cc2/C=N/O)cc1OC > 30 µM, O=C(N/N=C/c1ccc(-c2ccc(Cl)c(C(=O)O)c2)o1)c1cc2c(ccc3ccccc32)o1 > 30 µM, O=[N+]([O-])c1cc(/C=N/O)ccc1N1CCCC1 > 30 µM, CCC(=O)Nc1ccc(Nc2nc(C)c([N+](=O)[O-])c(Nc3ccc(NC(=O)CC)cc3)n2)cc1 > 30 µM, Cc1nn(-c2ccccn2)c2c1C(c1ccsc1)C1=C(CCCC1=O)N2 (stereo unspecified) > 30 µM, CCOC(=O)c1cnc2c(OC)cccc2c1N1CCN(c2ccc(OC)cc2)CC1 > 30 µM, Cc1ccc(-c2nn(-c3ccccc3)cc2/C=N/NS(=O)(=O)c2ccccc2)cc1 > 30 µM, COC(=O)C1=C(C)N(Cc2ccccc2)C(=NCc2ccc(OC)cc2)N[C@H]1c1cccc(F)c1 > 30 µM, COc1ccc(N(C(=O)c2ccncc2)S(=O)(=O)c2cccc([N+](=O)[O-])c2)cc1 > 30 µM, Cc1ccc(NC(=O)CSCc2ccc(F)cc2)cc1 > 30 µM, O=c1c(O[C@@H]2O[C@H](CO)[C@@H](O)[C@H](O)[C@H]2O)c(-c2ccc(O)c(O)c2)oc2cc(O)cc(O)c12 > 30 µM, CSc1nc(C)cc(-n2ccc(=O)[nH]c2=O)n1 > 30 µM, COc1cccc2c1cc1c(=O)n(CC(=O)NCCCc3ccccc3)nc(C)n12 > 30 µM, COc1ccc2nc(Cl)cc(Cl)c2c1 > 30 µM, COc1cccc2cc(C(=O)CS(=O)(=O)c3ccc(C)cc3)c(=O)oc12 > 30 µM, COc1cc(C2OCC3C(c4cc(OC)c(OC)c(OC)c4)OCC23)cc(OC)c1OC (stereo unspecified) > 30 µM, CCOC(=O)c1nnn(CC(=O)Nc2cccc(OC)c2)c1C(=O)OCC > 30 µM, N#Cc1cccc(-c2nnc(SCc3ccccc3C#N)o2)c1 > 30 µM, NS(=O)(=O)c1cc(C(=O)N=Nc2c(O)[nH]c3ccccc23)ccc1Cl > 30 µM, Cc1ccc2nc3c(cc2c1)c(NC(=O)c1ccccn1)nn3CC(C)C > 30 µM, COc1ccc(-c2nn(-c3ccccc3)cc2/C=C(\C#N)S(=O)(=O)c2ccccc2)cc1OC > 30 µM, CCCN(CCC)CCCNc1ccc2nnc(-c3ccc(F)cc3)n2n1 > 30 µM, CN1CCN(C(=O)Cn2ncc3c([nH]c4ccccc43)c2=O)CC1 > 11 µM, Cc1ccc(SCC(=O)N2CC(C)OC(C)C2)cc1 (stereo unspecified) > 30 µM, CCCC(=O)Nc1nn(CC(C)C)c2nc3cc(C)ccc3cc12 > 30 µM, Cc1ccc(S(=O)(=O)/N=C2/NC(=O)/C(=C/c3ccccc3)S2)cc1 > 30 µM, CN(c1ncnc(N)c1[N+](=O)[O-])C1CCCCC1 > 30 µM, Cc1ccc(C(=O)N/N=C2\CCCc3ccccc32)c(C)c1 > 30 µM, CCOC(=O)COC(=O)c1ccc(O)cc1 > 30 µM, CN1CCN(c2ccccc2NC(=O)c2ccc(Br)o2)CC1 > 30 µM, O=C(NCC(c1ccco1)N1CCc2ccccc21)c1c(F)cccc1F (stereo unspecified) > 30 µM, COc1ccccc1Nc1nc(N(C)c2ccccc2)nc(N)c1[N+](=O)[O-] > 30 µM, CCOC(=O)/C(C#N)=C/c1cn(CCC(=O)O)nc1-c1ccccc1 > 30 µM, COc1ccc(-c2nn(-c3ccccc3)cc2/C=N/N2C(=O)CSC2=S)cc1 > 30 µM, CCn1c(SCC(=O)Nc2ccc(Cl)cc2)nnc1C1CC1 > 30 µM, CCn1c(SCC(=O)Nc2nccs2)nnc1C1CC1 > 30 µM, Cc1cc([N+](=O)[O-])c(C)cc1-c1ccc(/C=N/n2cnnc2)o1 > 30 µM, CCOc1cc(C2c3c(n[nH]c3C)C(=O)N2c2ccc(Br)cc2)ccc1O (stereo unspecified) > 30 µM, CC(C)CCNc1nc(N)c([N+](=O)[O-])c(NC2CCCCC2)n1 > 30 µM, CC1(C)CC(=O)C=C(Nc2ccc(F)cc2)C1 > 30 µM, NNC(=O)CNC(=O)c1ccc(F)cc1 > 30 µM
